Screening data as filed in PubChem.
ELG1 genotox = genotoxicity induction in ELG1-luciferase HEK293T cells. Potency, µM (series often up to 46 µM), inactives show at the highest dose activity change, positive = activation, hits mostly activators. 330,000 compounds, 1.3% hits. AID 504466. HEK293T ELG1-luciferase reporter, luminescence, 16 h; further: % of control where 0% means no effect; nearly all actives have a fitted effect of over 60% in size
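DMSO vehicle served as control against compound-treated ELG1-luciferase HEK293T cells; exposure lasted 16 hr at 37 °C and 5% CO2, followed by ONE-Glo luminescence detection after 30 min.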
FLuc counter = counter-screen for miR-21 project: firefly luciferase inhibitors or activators | Potency, µM (doses to about 57.5 µM), for the others: at the highest dose activity change, negative = inhibition, usual class: inhibitors | P08659 | 360,000 compounds, 6.9% hits | AID 588342 | purified FLuc, Km substrates, luminescence inhibition;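 further: plate controls were vehicle for no effect and reference inhibitor for full effect; nearly all actives have a fitted effect of over 55% in size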
Target sequence (P08659 whole entry, looked up): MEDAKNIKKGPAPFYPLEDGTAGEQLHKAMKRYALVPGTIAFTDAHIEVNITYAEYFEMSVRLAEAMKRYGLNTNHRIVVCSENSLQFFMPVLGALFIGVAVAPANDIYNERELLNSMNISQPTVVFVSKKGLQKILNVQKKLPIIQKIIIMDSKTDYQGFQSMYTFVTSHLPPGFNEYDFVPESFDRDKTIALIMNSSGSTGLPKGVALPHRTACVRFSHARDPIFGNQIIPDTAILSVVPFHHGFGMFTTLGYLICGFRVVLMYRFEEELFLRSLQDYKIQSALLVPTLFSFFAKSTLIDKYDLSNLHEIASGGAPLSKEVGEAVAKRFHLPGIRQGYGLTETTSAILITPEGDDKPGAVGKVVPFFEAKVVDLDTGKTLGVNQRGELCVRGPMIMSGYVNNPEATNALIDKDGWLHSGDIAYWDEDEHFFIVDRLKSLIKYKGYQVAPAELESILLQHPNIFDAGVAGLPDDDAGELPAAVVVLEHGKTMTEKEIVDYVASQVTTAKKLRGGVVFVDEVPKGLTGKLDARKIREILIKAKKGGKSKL
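Purified P. pyralis luciferase (10nM final) with 10uM D-luciferin and 10uM ATP (Km levels) in 50mM Tris acetate pH 7.5, 10mM Mg acetate, 0.01% Tween-20, 0.05% BSA; qHTS 6-point titration, ~60 µM downward; luminescence read.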
SMN2 splice up = increases expression of the SMN2 splice variant. AID 1458. 210,000 compounds, 2.8% hits. HEK293 SMN2-luciferase splicing reporter, luminescence, 30-36 h. Potency, µM (doses to about 46.1 µM), for the others: at the top dose activity change, positive = activation, most hits filed as activators; further: % of control where 0% means no effect; nearly all actives have a fitted effect of over 55% in size
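HEK293 cells carry an SMN2 […]–luciferase reporter in which exon 7 inclusion puts luciferase in frame. Cells were plated 10-12 h before compound addition, then incubated 30-36 h at 37C. ONE-Glo luminescence was read; sodium butyrate at 4.5 mM final served as control.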
Rab9 promoter act = activators of Rab9 promoter; AID 485297; 320,000 compounds, 2.8% hits; Potency, µM (doses to about 9.22 µM), for inactives: top-dose activation, negative = inhibition, most hits filed as activators; Huh7 Rab9 promoter-luciferase reporter, luminescence, 24 h; further: % of control where 0% means no effect; nearly all actives have a fitted effect of over 60% in size
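Luminescence from Amplite-detected luciferase (10 minutes, ambient) reports Rab9 promoter activation. Before that, stable Rab9-luciferase Huh7 cells (1500/well, reduced-serum OP-MEM I plus 10% FBS) were exposed to compound for 24 hours at 37C.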
NPC1 promoter act = activates the NPC1 promoter; 320,000 compounds, 2.4% hits; Huh7 NPC1 promoter luciferase reporter, 24 h; Potency, µM (series often up to 9.22 µM), inactives show top-dose activation, actives largely listed as activators; further: % of control where 0% means no effect; nearly all actives have a fitted effect of over 60% in size
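Stable NPC1-promoter luciferase Huh7 line; cpd (DMSO) 24 h, 37 °C, 5% CO2; Amplite luciferase reagent 10 min RT; luminescence readout. qHTS format.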
KinaseGlo FLuc = blocks Kinase-Glo luciferase, a counter-screen artifact; Q27757; Kinase-Glo luciferase, ATP luminescence, 8 min; Potency, µM (highest dose often 38.3 µM), without a hit: at the highest dose activity change, negative = inhibition, hits mostly inhibitors; 200,000 compounds, 0.28% hits; further: on the % scale 0 is the no-effect control and ±100 the full control effect; nearly all actives have a fitted effect of over 60% in size
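Compound is pinned into ATP-containing buffer (10 uM ATP, imidazole pH 7.2, 7 mM MgCl2). Kinase-Glo luciferase reagent is then added. Light output is recorded following an 8-min room-temperature incubation.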
The depositor's hits bear a star; ? = inconclusive; · = no result shown; [ ] = dose if it differs, or a comment. Rows were chosen to be rich in hits. Some 7.3% of all compounds tested hit in one or more screens of this group. The call rests on the fitted dose curve; in most records, active means well fitted curve in the direction sought with a large enough effect; inconclusive means small, poorly fitted or top-dose-only effect, or another doubt; inactive means no such curve, though single readings can be large; an effect the other way counts as inactive or inconclusive. Potency means the concentration at half of the fitted maximal effect.

SMILES	ELG1 genotox	FLuc counter	SMN2 splice up	Rab9 promoter act	NPC1 promoter act	KinaseGlo FLuc
Cc1ccc(COc2ccc3c(c2)OCO3)cc1	?	1.2µM*	·	4µM*	2.2µM*	·
CCN1CCN(c2ccc(NC(=O)c3cccc(OCc4ccccc4)c3)cc2)CC1	-2%	?	-20%	4%	-8%	15%
CCOC(=O)/C(=C/c1ccc(N2CCC(c3ccccc3)=N2)cc1)C(C)=O	21µM*	-6%	-70%	?	?	1%
CS(=O)(=O)N1CCC2(CCCN(C(=O)Nc3cccc(F)c3)C2)CC1	·	·	-23%	·	·	-1%
N#Cc1ccccc1CSc1nc2ccc(NC(=O)c3ccccc3C(=O)O)cc2s1	12%	?	·	2%	-5%	-1%
CCSc1ccc(C(=O)Nc2ccc(-c3nc4ccc(C)cc4s3)cc2)cc1	·	0%	·	·	·	·
O=C(O)c1ccc2c(c1)C(=O)/C(=C/c1ccccc1)C2=O	-2%	?	6%	-4%	-3%	-5%
CCc1ccc(NC(=S)Nc2cccc(OC)c2)cc1	6%	21µM*	7%	2%	-7%	-3%
O=C(O)c1ccc(Cl)c(S(=O)(=O)Nc2ccccc2N2CCOCC2)c1	-1%	-5%	-4%	-3%	-4%	9%
Cc1ccccc1CNC(=O)C1CCCN(c2nnc(-n3c(C)ccc3C)s2)C1 (stereo not drawn)	·	-10%	-4%	·	·	·
CCc1ccc2[nH]c(C(=O)Nc3ccc(C)c(F)c3)cc2c1	6%	?	·	18%	27%	·
Cc1ccc(C(=O)Nc2cccnc2)cc1S(=O)(=O)N1CCCCC1	-5%	-15%	-7%	-3%	-1%	0%
CC(=O)Nc1ccc(SC[C@H](CC(C)C)N2CCN(CCc3ccccc3)CCC2=O)cc1	-8%	0%	·	-13%	4%	·
CC(C)c1ccc(/C=C/C(=O)Nc2ccc(CN3CCOCC3)cc2)cc1	-15%	12µM*	·	-21%	-14%	·
COc1ccccc1CNC(=O)CCc1c(C)nn(-c2ccc(N3CCCCC3)nn2)c1C	·	-17%	·	·	·	·
O=C1CC(C(=O)NCc2ccccc2)C2(CCCC2)O1 (stereo not drawn)	0%	0%	1%	12%	7%	-1%
Nn1nnc2ccccc21	1%	-18%	-6%	2%[46.1 µM]	8%[46.1 µM]	-1%
CCOc1ccccc1OCCn1nnc2ccccc21	?	3%	·	-6%	0%	-1%
COc1ccc(NC(=O)/C=C/c2ccc(OC(F)F)cc2)cn1	-10%	12µM*	·	-4%	-45%	·
COc1ccc(C(=O)NCCn2cc(SCC(=O)Nc3ccccc3)c3ccccc32)cc1OC	·	-11%	-11%	·	·	·
CCn1cc(/C=N/O)c(C)n1	-1%	5%[2.3 µM]	?	13%	-4%	-2%
CCc1ccc(OCC(=O)NNC(=S)NC(=O)C2CC2)c(Br)c1	?	9.5µM*	·	-2%	-1%	·
CCC(=O)c1ccc(OCCSc2ncccn2)cc1	3.7µM*	19µM*	7.9µM*	2µM*	4µM*	-3%
O=C(Nc1ccccc1Cl)c1cccc(NC(=O)C2CCCC2)c1	-5%	-7%	·	0%	3%	·
COc1ccc(-c2csc(NCc3ccco3)n2)cc1C	?	?	32µM*	4µM*	3.2µM*	0%
SMILES	ELG1 genotox	FLuc counter	SMN2 splice up	Rab9 promoter act	NPC1 promoter act	KinaseGlo FLuc
COc1ccc(/C=C2\SC(=S)N(c3cccnc3)C2=O)cc1	4%	6%	·	3%	3%	·
Cc1cc(NC(=O)Nc2ccc3c(ccn3C)c2)sn1	·	·	?	6.5µM*	7.3µM*	-3%
COc1cccc(NC(=O)c2ccccc2Br)c1	?	15µM*	·	3.5µM*	4µM*	·
Cc1c(CCC(=O)NCCC(=O)O)c(=O)oc2cc3occ(-c4ccccc4)c3cc12	4%	-18%	·	3%	-2%	·
CCN(CC)C(=O)Cn1cc(SCC(=O)Nc2ccccc2C)c2ccccc21	·	-8%	·	·	·	·
COC(=O)c1ccc(/C=C/c2ccc3cccc(OC)c3n2)cc1	-5%	5.4µM*	-4%	3%	0%	1%
O=C(CCN1C(=O)/C(=C/c2ccccc2Cl)SC1=S)N1CCCC1	-9%	27µM*	·	-27%	-22%	·
COc1ccc(-c2nc3ccc(C)cc3c(=O)o2)cc1OC	-2%	3.4µM*	·	0%	2%	·
CC1CCc2c(sc(/N=C/N(C)C)c2C#N)C1 (stereo not drawn)	?	15µM*	25%	4.5µM*	24%	1%
O=C(Nc1ccc2[nH]c(=S)sc2c1)Nc1ccccc1F	0.58µM*	21µM*	·	0.13µM*	0.11µM*	·
COc1cccc(Nc2c(Nc3cccc(OC)c3)c(=O)c2=O)c1	0%	1%	·	-3%	-3%	·
Cc1cccc(OCC(=O)O/N=C(\N)c2ccc(Cl)cc2)c1	1%	-18%	-13%	3%	-6%	-2%
CC(C)CC(=O)Nc1nnc2n1CCS2	·	4%	·	·	·	·
Cc1ccc(SC[C@H](CC(C)C)N2CCN(CCc3ccccc3)CCC2=O)cc1	5%	17µM*	·	12%	18%	·
O=C1OC(C(=O)Nc2ccc(Cl)c(C(F)(F)F)c2)Cc2ccccc21 (stereo not drawn)	·	-6%	22%	·	·	·
O=C(Cc1cccs1)N/N=C/C(Cl)=C/c1ccccc1	?	-10%	?	3.5µM*	?	-4%
CCCCCCN(CCCCCC)C(=O)Cc1c(-c2ccc(F)cc2)[nH]c2ccccc12	-17%	4%	-3%	-16%[46.1 µM]	-15%[46.1 µM]	0%
O=c1cc(-c2ccccc2)nc2nc(SCc3ccccc3)[nH]n12	12%	27µM*	6%	8%	1%	-5%
COc1ccc(C(=O)NNC(=O)c2ccccn2)cc1	0.15µM*	0.085µM*	2.5µM*	0.32µM*	0.32µM*	0.63µM*
Cn1c(Cl)c(/C=N/OC(=O)c2ccc(Cl)cc2)c2ccccc21	-1%	3.4µM*	-9%	-2%	10%	3%
CC(=O)c1ccc(NC(=O)CSc2nnc(NC(=O)NC3CCCCC3)s2)cc1	·	0.48µM*	·	·	·	·
O=C(Nc1ccc(-c2nc3cc(NC(=O)c4ccccc4F)ccc3o2)cc1)c1ccccc1F	·	-2%	·	·	·	·
CC(=O)c1cccc(NC(=O)c2cc(-c3ccc4c(c3)OCCO4)on2)c1	·	0.15µM*	·	·	·	·
CCCCc1nc2cc(C(=O)N3CCCC(COC)C3)ccc2o1 (stereo not drawn)	?	17µM*	·	4µM*	4µM*	·
